Test results as given in article PMC4336329 (PLoS ONE, 2015).
In all, about 310,000 compounds went through this assay and about 14,000 (4.5%) showed an effect of 50% or more. Effects have a minus sign here. Many of the other results were omitted from the sample, so strong results are more common in it than they were.

What follows are compounds tested against human ether-à-go-go-related gene (hERG) potassium channel (human, UniProt Q12809) (assay: primary screen, population patch clamp on CHO cells stably expressing hERG; higher = less effect of the substance).
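Further: peak tail current of the secondary pulse compared with the same well before compound.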

human ether-à-go-go-related gene (hERG) potassium channel, sequence (Q12809 whole entry, looked up): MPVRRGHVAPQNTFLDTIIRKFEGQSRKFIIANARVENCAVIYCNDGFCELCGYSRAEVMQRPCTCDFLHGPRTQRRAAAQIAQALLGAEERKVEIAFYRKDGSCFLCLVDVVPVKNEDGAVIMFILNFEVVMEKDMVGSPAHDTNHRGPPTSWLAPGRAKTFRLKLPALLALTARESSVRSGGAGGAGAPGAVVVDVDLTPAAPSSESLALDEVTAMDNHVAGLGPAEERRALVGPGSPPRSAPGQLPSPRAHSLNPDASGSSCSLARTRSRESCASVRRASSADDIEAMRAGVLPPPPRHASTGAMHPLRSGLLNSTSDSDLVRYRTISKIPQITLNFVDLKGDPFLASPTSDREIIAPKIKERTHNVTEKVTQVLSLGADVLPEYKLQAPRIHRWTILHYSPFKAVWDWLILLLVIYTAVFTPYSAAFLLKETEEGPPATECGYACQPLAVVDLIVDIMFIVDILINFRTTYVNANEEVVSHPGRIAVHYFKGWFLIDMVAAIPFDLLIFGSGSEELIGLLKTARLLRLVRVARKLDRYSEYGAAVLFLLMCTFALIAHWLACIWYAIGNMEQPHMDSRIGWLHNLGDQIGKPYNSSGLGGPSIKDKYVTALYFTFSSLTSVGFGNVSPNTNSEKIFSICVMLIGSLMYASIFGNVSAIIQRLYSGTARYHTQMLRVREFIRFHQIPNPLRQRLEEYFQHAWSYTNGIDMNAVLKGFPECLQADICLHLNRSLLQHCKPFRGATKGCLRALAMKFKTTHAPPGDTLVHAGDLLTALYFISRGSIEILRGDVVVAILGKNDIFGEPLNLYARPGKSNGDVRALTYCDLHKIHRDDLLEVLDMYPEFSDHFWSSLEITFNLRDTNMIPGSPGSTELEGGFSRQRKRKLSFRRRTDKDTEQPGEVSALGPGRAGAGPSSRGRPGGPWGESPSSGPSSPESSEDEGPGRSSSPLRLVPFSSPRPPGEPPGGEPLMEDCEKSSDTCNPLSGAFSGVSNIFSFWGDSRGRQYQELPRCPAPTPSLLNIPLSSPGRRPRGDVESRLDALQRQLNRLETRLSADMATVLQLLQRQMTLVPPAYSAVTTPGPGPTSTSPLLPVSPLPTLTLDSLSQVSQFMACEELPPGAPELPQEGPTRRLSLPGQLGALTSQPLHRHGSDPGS

Row | SMILES | hERG current change (%, negative = inhibition) at 10uM
1 | Cc1ccnc(-n2c(C)cc(/C=C3\C(=O)NC(=S)N(C)C3=O)c2C)c1 | 12.9%
2 | O=C(c1ccccc1)N1CCN(C(=O)c2ccccc2)C1c1ccccc1 | 4.53%
3 | COc1ccccc1N1CCN(C(=O)c2cc3n(n2)C(C(F)(F)F)CC(c2ccco2)N3)CC1 (centres unmarked) | -1.94%
4 | COc1ccc(N2CCN(c3c(S(=O)(=O)c4ccccc4)cnc4ccc(OC)cc34)CC2)cc1 | -17.7%
5 | COc1ccc(NC(=S)N(CCN(C)C)C(C)c2ccco2)cc1 (centres unmarked) | -16.6%
6 | O=C1CC2(CCN(C(=O)c3cccc(Cl)c3)CC2)Oc2ccccc21 | -78.5%
7 | CCC1CCCCN1C(=O)CSc1nc(C)cc(C)n1 (centres unmarked) | -12.8%
8 | Cc1nc2ccccc2c2oc(C(=O)N3CCN(c4ccc([N+](=O)[O-])cc4)CC3)cc12 | -9.45%
9 | O=C(CCc1nnc2ccc(N3CCCC3)nn12)Nc1ccc(F)cc1F | 8.27%
10 | Cc1nn(C)c(Cl)c1CN1CCC(CO)(CCOc2ccccc2)CC1 | -54.7%
11 | COc1ccccc1N1CCN(Cc2nc(N)nc(Nc3ccccc3)n2)CC1 | -69.6%
12 | CC(C)(C)C(=O)NCCCNc1ccc([N+](=O)[O-])cc1 | -24.7%
13 | CCOc1cc(C(=O)N/N=C/c2ccoc2)cc(OCC)c1OCC | 5.67%
14 | COCCSc1ccccc1C(=O)N1CCN(c2ccccc2OC)CC1 | 8.73%
15 | N=c1c(C(=O)NCc2ccccc2)cc2c(=O)n3ccccc3nc2n1CCCN1CCOCC1 | -78.6%
16 | COc1ccccc1NC(=O)C(C)N(C)CCOc1ccccc1 (centres unmarked) | 16.5%
17 | Cc1ccc(-n2cc(CNCCc3ncc(C)[nH]3)c(-c3ccc(F)cc3)n2)cc1 | -47.4%
18 | Cc1cc(NC(=O)CN2CCC(n3nnc4cc(C(F)(F)F)ccc43)CC2)no1 | -50%
19 | COc1ccc(/C=C/C(=O)NCCc2nc3ccccc3[nH]2)cc1 | 26.4%
20 | Cc1ccc(S(=O)(=O)NC(C)(C)CN2CCNCC2)cc1 | -9.34%
21 | Brc1cccc(CNc2nc3ccccc3n2CCN2CCCCC2)c1 | -67.8%
22 | CCc1ccc(S(=O)(=O)Nc2cc3c(cc2N2CCCCC2)n(C)c(=O)c(=O)n3C)cc1 | -85.6%
23 | NC(=S)N/N=C1\CC(c2ccc3c(c2)OCCCO3)Oc2ccc(F)cc21 (centres unmarked) | 6.23%
24 | O=C(Nc1cccc(Cl)c1)Nc1ccccc1NS(=O)(=O)c1cccs1 | 24%
25 | Cc1cccn2c(=O)c3cc(C(=O)NC4CCCC4)c(=N)n(C4CCCC4)c3nc12 | -79.2%
26 | O=C(COC(=O)CCc1c[nH]c2ccccc12)NCc1ccc2c(c1)OCO2 | 13.2%
27 | CCOc1cc(/C=N/NC(=O)CN2CCOCC2)ccc1OCc1ccccc1 | -9.58%

Row | SMILES | hERG current change (%, negative = inhibition) at 10uM
28 | CCOC(=O)N1CCN(CCC(=O)Nc2ccc(F)c(F)c2)CC1 | 0.204%
29 | O=C(CCN1C(=O)COc2ccccc21)NCCCN1CCN(c2ccccc2F)CC1 | -42.7%
30 | Cc1cc(NC(=O)C23CC4CC(CC(C4)C2)C3)n[nH]1 | -0.917%
31 | CCOC(=O)N1CCC(N2Cc3cccc(C(=O)Nc4ccccc4OC)c3C2=O)CC1 | -79.2%
32 | COCCn1c(SCC(=O)N2CCOCC2)nnc1-c1ccncc1 | -7.01%
33 | OCCC1CN(Cc2cccn2-c2nccs2)CCN1Cc1ccc(F)c(F)c1 (centres unmarked) | -80.7%
34 | CC(C)(C)CN1CCN(Cc2nc(-c3ccc(F)cc3)cs2)CC1CCO (centres unmarked) | -62.5%
35 | CC(C)NC(=O)C1CCN(C2CCN(Cc3ccc4cccc(F)c4n3)CC2)CC1 | -38.6%
36 | O=C(NCCN1CCOCC1)c1ccc(F)cc1 | 1.66%
37 | COCCCNC(=O)c1ccc2c(c1)nc(C)n2-c1cccc(C)c1 | 6.05%
38 | CCC(=O)N1CCN(c2ccc(Cl)cc2NC(=O)c2ccc3c(c2)OCCO3)CC1 | -37.2%
39 | Cc1ccc(C(=O)Nc2ccc3c4c(cccc24)CC3)cc1[N+](=O)[O-] | -1.54%
40 | COc1ccc(CCNC(=O)C2CCC(=O)N2CCc2ccccc2)cc1OC (centres unmarked) | 12.4%
41 | Cc1cc(C)c2nc(NC(=O)c3ccc4c(=O)n5c(nc4c3)CCCCC5)sc2c1 | 13.9%
42 | Clc1ccc(-c2nnc(SCc3ccon3)o2)c(Cl)c1 | -33.9%
43 | CCCNCCC(c1ccco1)c1ccccc1OC (centres unmarked) | -41.8%
44 | Cc1occc1C(=O)N/N=C/c1ccc(-c2cccc([N+](=O)[O-])c2)o1 | 1.37%
45 | Br.CCCCn1c(=N)n(CC(=O)c2ccc(Br)s2)c2ccccc21 | -52.8%
46 | CCC(Sc1nc(-c2ccccc2)c(C#N)c(=O)[nH]1)C(=O)Nc1nnc(C)s1 (centres unmarked) | 1.73%
47 | COc1cccc(O)c1CN1CCCC(C(=O)c2ccccc2SC)C1 (centres unmarked) | -44.1%
48 | Cc1c(S(=O)(=O)c2ccccn2)c(N)n(Cc2ccccc2)c1C | 0.158%
49 | C/C(=N/n1cnnc1)c1cccnc1 | -0.855%
50 | COCCNC(=O)C(c1ccc(C)o1)N(C(=O)c1snc(C(N)=O)c1N)c1cc(C)cc(C)c1 (centres unmarked) | -28.5%
51 | COC(=O)c1nc2ccccn2c1F | 13.2%
52 | CN(CC(=O)Nc1ccc(Cl)c(C(F)(F)F)c1)C(=O)CCN1C(=O)C2CC=CCC2C1=O (centres unmarked) | -37.2%
53 | Cc1cc(C)cc(NC(=O)CN2C(=O)C3CC=CCC3C2=O)c1 (centres unmarked) | 4.39%
54 | Cc1nc(-c2ccc(S(=O)(=O)N3CCOCC3)cc2)cs1 | 12.8%

Row | SMILES | hERG current change (%, negative = inhibition) at 10uM
55 | CC(C)(CO)C(O)C(=O)NCCCO (centres unmarked) | 11.5%
56 | O=C(Nc1ccccc1C(=O)N1CCCC1)c1ccc(Cl)cc1Cl | 14%
57 | COC(=O)C(NC(=O)c1ccc(F)cc1)(Nc1ncc(S(=O)(=O)c2ccc([N+](=O)[O-])cc2)s1)C(F)(F)F (centres unmarked) | -52.9%
58 | CSc1ncc(CN2CCCC(C(=O)Nc3ccc(-c4ccco4)cc3)C2)cn1 (centres unmarked) | 11.1%
59 | Cc1ccc(NC(=O)CNc2ccccc2CN(C)C2CCCCC2)cc1 | -59.1%
60 | CC1CCN(CCCOc2ccc(OCc3ccccc3)cc2)CC1.O=C(O)C(=O)O | -71.4%
61 | Cc1ccc(NC(=O)C2CCCN2C(=O)OCc2ccccc2)c(C)c1 (centres unmarked) | 12.7%
62 | C/C(CC(=O)Nc1ccccc1)=N\NC(=O)COc1ccc(C)cc1Br | 2.14%
63 | O=C(NNC(=O)C1[C@H]2CCCC[C@@H]12)Nc1cccc2ccccc12 (some centres unmarked) | -6.11%
64 | O=C(CC1C(=O)NCCN1C(=S)Nc1ccccc1)Nc1ccc2c(c1)OCCO2 (centres unmarked) | -15.2%
65 | O=C(COc1ccc(Nc2ccccc2)cc1)Nc1ccncc1 | -30.1%
66 | O=C(CCc1cccc(Cl)c1)NC1CCCN(Cc2ccccc2F)C1 (centres unmarked) | -28.3%
67 | O=C(CN1CC[n+]2c(-c3cccs3)csc21)c1ccc(Br)cc1.[Br-] | -45.9%
68 | O=C(COC(=O)c1cc([N+](=O)[O-])ccc1Cl)NC1CCCC1 | -26.8%
69 | Cc1cc(S(=O)(=O)N2CCOCC2)c(C)s1 | 9.26%
70 | Cc1ccc(-c2nc3nc4ccccc4nc3n2Cc2ccco2)cc1 | -18.7%
71 | c1ccc(-c2csc(-c3ccc(-c4csnn4)cc3)n2)cc1 | 17.6%
72 | O=C(COC(=O)c1ccccn1)Nc1ncc(C(F)(F)F)cc1Cl | -11.7%
73 | Cc1cccc(NC(=O)CSc2ccc3nnc(-c4cccnc4)n3n2)c1 | -30.1%
74 | CN(CC(=O)Nc1ccccc1Br)C(=O)CN(C)C1CCCCC1 | 7.12%
75 | CCCNC(=O)C1(CC2CC(c3ccccc3)=NO2)CCN(C(=O)Cc2ccc(F)cc2)CC1 (centres unmarked) | -64.6%
76 | O=C(COC(=O)c1ccco1)NC(c1ccccc1)c1ccccc1 | 3.56%
77 | Cc1ccc(Cn2cccc(NC(=O)NCc3ccccc3)c2=O)cc1 | -6.27%
78 | Cc1sc(N)c(C(=O)c2ccccc2Cl)c1C | 3.8%
79 | Cc1cc2c(cc1C)-c1nnnn1C(C)(C)C2 | 15.2%
80 | CCC(=O)N/C(N)=N/c1nc2ccccc2o1 | -10.3%
